This note sets out measurements from PubChem BioAssay (EPA / NIEHS).

Results filed as inconclusive are left out. Calls of active or inactive are those of the source. The calls were made as follows, unless noted: active = hit-call score of the fitted dose curve at least 0.9, where 1 is the maximum; inconclusive = response in the unintended direction; inactive = score below 0.9.

Read-out in experiment [1]: Intercellular Adhesion Molecule 1 (ICAM1), ICAM1 (gene 3383)
Kind of experiment: BSK_3C_ICAM1: BioMAP Diversity Plus: 3C Assay for Intercellular Adhesion Molecule 1 (ICAM1) Biomarker Activity (AID 2283003; active = hit-call score of the fitted dose curve at least 0.9, where 1 is the maximum; inactive = score below 0.9). Particulars: primary human endothelial cells (HUVEC); actives raise or lower the signal. An outline of the steps: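 Primary human umbilical vein endothelial cells in the BioMAP 3C system were exposed to chemicals for 24 h, then ICAM-1 was quantified by ELISA. Activity was fitted bidirectionally against the DMSO negative control baseline.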

A short description of experiment [2]: BSK_3C_Proliferation: Cell Proliferation Assessment in the BioMAP Diversity Plus: 3C Assay (AID 2283006; active = hit-call score of the fitted dose curve at least 0.9, where 1 is the maximum; inactive = score below 0.9;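 as to AC50: potency may reflect either rise or fall in cell number versus DMSO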). The conditions noted are these: primary human endothelial cells (HUVEC). An outline of the steps: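 Human umbilical vein endothelial cells were grown sub-confluent and exposed to chemical for 48 h, then fixed with 10% TCA and stained with 0.1% sulforhodamine B; absorbance at 560 nm gave relative cell number, fitted bidirectionally against DMSO baseline.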

For experiment [3], the target named is Nuclear receptor subfamily 1 group I member 2 (Homo sapiens) (UniProt O75469). Kind of experiment: ATG_PXR_TRANS: Attagene TRANS-FACTORIAL HepG2 Assay for human Pregnane X Receptor (PXR) (AID 2283008). An outline of the steps: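 HepG2 cells transiently transfected with GAL4-UAS reporter units and PXR-Gal4 chimera, exposed 24 h. Reporter mRNA quantified by RT-PCR, fluorescent labelling, HpaI digestion and capillary electrophoresis; gain of signal vs DMSO.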
Chain of Nuclear receptor subfamily 1 group I member 2 (Homo sapiens) (O75469 whole entry, looked up, the tested form may be a part): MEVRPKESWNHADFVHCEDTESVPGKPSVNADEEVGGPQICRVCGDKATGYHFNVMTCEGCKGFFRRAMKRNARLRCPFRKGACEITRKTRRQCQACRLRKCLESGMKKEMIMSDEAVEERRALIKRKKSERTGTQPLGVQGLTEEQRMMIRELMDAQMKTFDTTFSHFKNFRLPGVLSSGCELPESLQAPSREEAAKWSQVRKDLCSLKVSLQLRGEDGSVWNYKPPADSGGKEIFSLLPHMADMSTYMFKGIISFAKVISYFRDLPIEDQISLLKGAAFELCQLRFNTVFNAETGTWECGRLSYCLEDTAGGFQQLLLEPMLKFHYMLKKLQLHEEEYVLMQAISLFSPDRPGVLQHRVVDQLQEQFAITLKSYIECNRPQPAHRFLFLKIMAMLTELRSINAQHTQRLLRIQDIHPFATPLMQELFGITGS

Experiment [4] addresses human RAR-related Orphan Receptor beta (RORb), RORB (gene 6096) (UniProt Q92753). Kind of experiment: ATG_RORb_TRANS: Attagene TRANS-FACTORIAL HepG2 Assay for human RAR-related Orphan Receptor beta (RORb) (AID 2283010). An outline of the steps:
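HepG2 cells were transiently transfected with multiplexed GAL4-UAS reporter units expressing chimeric nuclear receptor–GAL4 proteins, then dosed for 24 h. Reporter mRNA was quantified by RT-PCR with fluorescent labelling and capillary electrophoresis; gain of signal was fitted relative to DMSO.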

Experiment [5] addresses human Thyroid Receptor alpha (THRa1), THRA (gene 7067) (UniProt P10827). Kind of experiment: ATG_THRa1_TRANS: Attagene TRANS-FACTORIAL HepG2 Assay for human Thyroid Receptor alpha (THRa1) (AID 2283014). An outline of the steps:
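Transcripts from GAL4-UAS-driven reporters, measured after 24 h compound exposure by RT-PCR plus capillary electrophoresis of 6-FAM-labeled fragments, were fitted for gain of signal relative to DMSO. Cells: transiently transfected HepG2 expressing NR-Gal4 chimeras.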

Read-out in experiment [6]: E-selectin (Homo sapiens) (UniProt P16581)
Kind of experiment: BSK_3C_Eselectin: BioMAP Diversity Plus: 3C Assay for Eselectin Biomarker Activity (AID 2283015; active = hit-call score of the fitted dose curve at least 0.9, where 1 is the maximum; inactive = score below 0.9;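 as to outcome: cell surface E-selectin protein quantified by ELISA 24 h after dosing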). The conditions noted are these: primary human endothelial cells (HUVEC); actives raise or lower the signal. An outline of the steps: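 E-selectin ELISA readout, fitted bidirectionally relative to DMSO, taken 24 h post-dosing in HUVEC cultures of the 3C system. Overt cytotoxicity tracked with sulforhodamine B staining of parallel wells.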

Read-out in experiment [7]: Interleukin-1 alpha (IL1a), IL1A (gene 3552)
Kind of experiment: BSK_BE3C_IL1a: BioMAP Diversity Plus: BE3C Assay for Interleukin-1 alpha (IL1a) Biomarker Activity (AID 2283016; active = hit-call score of the fitted dose curve at least 0.9, where 1 is the maximum; inactive = score below 0.9). Particulars: primary human bronchial epithelial cells; actives raise or lower the signal. An outline of the steps:
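Human primary bronchial epithelial cells (BE3C system) were dosed with compound and IL-1a measured by ELISA 24 h later. Activity was fitted bidirectionally against DMSO baseline; cytotoxicity was tracked in parallel cultures by SRB total-protein staining.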

Read-out in experiment [8]: Monocyte Chemoattractant Protein-1 (MCP1), CCL2 (gene 6347)
Kind of experiment: BSK_4H_MCP1: BioMAP Diversity Plus: 4H Assay for Monocyte Chemoattractant Protein-1 (MCP1) Biomarker Activity (AID 2283018; active = hit-call score of the fitted dose curve at least 0.9, where 1 is the maximum; inactive = score below 0.9). Particulars: primary human endothelial cells (HUVEC); actives raise or lower the signal. An outline of the steps: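 Human umbilical vein endothelial cells (4H system) dosed with chemical; MCP-1 measured by ELISA 24 h after dosing. Bidirectional curve fitting against DMSO negative control as baseline; parallel SRB total-protein staining tracks overt cytotoxicity.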

Read-out in experiment [9]: Human Leukocyte Antigen - DR isotype (HLADR), HLA-DRA (gene 3122)
Kind of experiment: BSK_3C_HLADR: BioMAP Diversity Plus: 3C Assay for Human Leukocyte Antigen - DR isotype (HLADR) Biomarker Activity (AID 2283019; active = hit-call score of the fitted dose curve at least 0.9, where 1 is the maximum; inactive = score below 0.9;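 as to outcome: ELISA of cell-surface HLA-DR on HUVEC 24 h after dosing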). Particulars: primary human endothelial cells (HUVEC); actives raise or lower the signal. An outline of the steps:
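Bidirectional fitting against DMSO was applied to the HLA-DR ELISA signal from human umbilical vein endothelial cells, 24 h post-dose. Cytotoxicity came from parallel SRB total-protein staining; 3C proliferation was counted by SRB at 48 h.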

Read-out in experiment [10]: Monokine induced gamma interferon (MIG), CXCL9 (gene 4283)
Kind of experiment: BSK_3C_MIG: BioMAP Diversity Plus: 3C Assay for Monokine induced gamma interferon (MIG) Biomarker Activity (AID 2283021; active = hit-call score of the fitted dose curve at least 0.9, where 1 is the maximum; inactive = score below 0.9;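 as to AC50: MIG protein level measured by immunoassay in the treated endothelial cultures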). The conditions noted are these: primary human endothelial cells (HUVEC); actives raise or lower the signal. An outline of the steps:
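Primary human umbilical vein endothelial cells in the 3C system were exposed to chemical for 24 h, after which MIG was quantified by ELISA. Activity was fitted bidirectionally against DMSO as negative control and baseline.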

The target in experiment [11] is human Vitamin D Receptor (VDR), VDR (gene 7421) (UniProt P11473). Kind of experiment: ATG_VDR_TRANS: Attagene TRANS-FACTORIAL HepG2 Assay for human Vitamin D Receptor (VDR) (AID 2283022). An outline of the steps:
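Transactivation by an exogenous VDR-Gal4 chimera in transiently transfected HepG2 cells was measured as reporter transcript level 24 hours after chemical treatment. RT-PCR products were analysed by capillary electrophoresis and fitted in the positive direction relative to DMSO.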

The target in experiment [12] is Peroxisome proliferator-activated receptor gamma (Homo sapiens) (UniProt P37231). Kind of experiment: ATG_PPARg_TRANS: Attagene TRANS-FACTORIAL HepG2 Assay for human Peroxisome Proliferator-activated Receptor-gamma (PPARg) (AID 2283007). An outline of the steps:
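Read-out: reporter mRNA induction, detected by fluorescence after RT-PCR and capillary electrophoresis. Transiently transfected human HepG2 liver cells carrying a chimeric NR-Gal4 construct were dosed for 24 h; activity was fitted upward relative to DMSO.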

Read-out in experiment [13]: Monocyte Chemoattractant Protein-1 (MCP1), CCL2 (gene 6347)
Kind of experiment: BSK_3C_MCP1: BioMAP Diversity Plus: 3C Assay for Monocyte Chemoattractant Protein-1 (MCP1) Biomarker Activity (AID 2283017; active = hit-call score of the fitted dose curve at least 0.9, where 1 is the maximum; inactive = score below 0.9). Particulars: primary human endothelial cells (HUVEC); actives raise or lower the signal. An outline of the steps:
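MCP-1 was measured by ELISA 24 h after dosing in primary HUVEC 3C cultures and fitted in both directions relative to DMSO; cytotoxicity was checked by SRB total-protein staining in parallel wells.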

For experiment [14], the target named is human Retinoic Acid Receptor beta (RARb), RARB (gene 5915) (UniProt P10826). Kind of experiment: ATG_RARb_TRANS: Attagene TRANS-FACTORIAL HepG2 Assay for human Retinoic Acid Receptor beta (AID 2283004). An outline of the steps:
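Induction of reporter mRNA from a chimeric RARb-Gal4 construct was measured by RT-PCR, FAM labelling, HpaI digestion and capillary electrophoresis. Measurements followed 24 h compound treatment of transiently transfected human HepG2 liver cells, with DMSO as baseline.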

For experiment [15], the target named is Retinoic acid receptor alpha (Homo sapiens) (UniProt P10276). Kind of experiment: ATG_RARa_TRANS: Attagene TRANS-FACTORIAL HepG2 Assay for human Retinoic Acid Receptor alpha (RARa) (AID 2283005). An outline of the steps: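 HepG2 transiently transfected with multiplex GAL4-UAS reporter units including a human RARa–GAL4 chimera; 24 h compound exposure. Reporter mRNA quantified by RT-PCR, 6-FAM labeling and capillary electrophoresis; gain of signal versus DMSO.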
Chain of Retinoic acid receptor alpha (Homo sapiens) (P10276 whole entry, looked up, the tested form may be a part): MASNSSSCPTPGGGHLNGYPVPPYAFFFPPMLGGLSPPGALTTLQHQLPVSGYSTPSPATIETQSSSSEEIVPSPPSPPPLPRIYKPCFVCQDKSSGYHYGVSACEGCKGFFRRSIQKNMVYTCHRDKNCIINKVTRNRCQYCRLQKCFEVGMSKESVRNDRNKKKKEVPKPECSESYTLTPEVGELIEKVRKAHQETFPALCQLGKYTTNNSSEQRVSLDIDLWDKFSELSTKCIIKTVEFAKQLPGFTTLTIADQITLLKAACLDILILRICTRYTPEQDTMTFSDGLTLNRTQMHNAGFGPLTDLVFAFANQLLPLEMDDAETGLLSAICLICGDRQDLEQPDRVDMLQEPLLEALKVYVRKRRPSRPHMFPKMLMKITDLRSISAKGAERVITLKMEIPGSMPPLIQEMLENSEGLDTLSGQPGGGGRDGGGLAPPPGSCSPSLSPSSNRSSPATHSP

The target in experiment [16] is human Retinoic Acid Receptor gamma (RARg), RARG (gene 5916) (UniProt P13631). Kind of experiment: ATG_RARg_TRANS: Attagene TRANS-FACTORIAL HepG2 Assay for human Retinoic Acid Receptor gamma (RARg) (AID 2283009). An outline of the steps: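 HepG2 cells transiently transfected with multiplexed reporter units expressing chimeric RARg-GAL4 and GAL4-UAS-driven reporters; 24 h compound exposure. Reporter mRNA quantified by RT-PCR with fluorescent labelling and capillary electrophoresis; gain-of-signal fitted relative to DMSO baseline.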
Chain of human Retinoic Acid Receptor gamma (RARg), RARG (gene 5916) (P13631 whole entry, looked up, the tested form may be a part): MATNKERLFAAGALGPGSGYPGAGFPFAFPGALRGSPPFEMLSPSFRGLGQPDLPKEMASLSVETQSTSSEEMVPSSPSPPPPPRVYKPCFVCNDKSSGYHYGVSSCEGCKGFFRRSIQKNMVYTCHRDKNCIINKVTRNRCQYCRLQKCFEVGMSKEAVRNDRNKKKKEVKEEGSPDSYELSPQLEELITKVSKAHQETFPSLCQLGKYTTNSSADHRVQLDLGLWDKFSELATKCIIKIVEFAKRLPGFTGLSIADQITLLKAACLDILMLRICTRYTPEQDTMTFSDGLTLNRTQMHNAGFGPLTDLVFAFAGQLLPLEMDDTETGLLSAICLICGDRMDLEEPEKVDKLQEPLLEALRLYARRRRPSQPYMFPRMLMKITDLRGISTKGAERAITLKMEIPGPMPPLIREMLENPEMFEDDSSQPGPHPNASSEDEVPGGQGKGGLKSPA

Experiment [17] has as its target Retinoic acid receptor RXR-alpha (Homo sapiens) (UniProt P19793). Kind of experiment: ATG_RXRa_TRANS: Attagene TRANS-FACTORIAL HepG2 Assay for human Retinoid X Receptor alpha (RXRa) (AID 2283012). An outline of the steps: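 HepG2 cells transiently transfected with multiplexed GAL4-UAS reporter units and chimeric NR-GAL4 fusions, dosed 24 h. Reporter mRNA measured by RT-PCR, FAM labelling, HpaI digestion and capillary electrophoresis; gain-of-signal fitted relative to DMSO baseline.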

In experiment [18] the target is human RAR-related Orphan Receptor gamma (RORg), RORC (gene 6097) (UniProt P51449). Kind of experiment: ATG_RORg_TRANS: Attagene TRANS-FACTORIAL HepG2 Assay for human RAR-related Orphan Receptor gamma (RORg) (AID 2283011). An outline of the steps:
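Reporter transcripts from a transfected RORg-GAL4 chimera in HepG2 cells were quantified 24 h after dosing by RT-PCR, 6-FAM labelling, HpaI digestion and capillary electrophoresis; increases over DMSO baseline were fitted.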

Experiment [19] addresses human Retinoid X Receptor beta (RXRb), RXRB (gene 6257) (UniProt P28702). Kind of experiment: ATG_RXRb_TRANS: Attagene TRANS-FACTORIAL HepG2 Assay for human Retinoid X Receptor beta (RXRb) (AID 2283013). An outline of the steps: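 HepG2 cells transiently transfected with multiplexed reporter units driven by GAL4-UAS and exogenous chimeric NR-Gal4 proteins; treated 24 h. Reporter mRNA measured by RT-PCR, 6-FAM labelling and capillary electrophoresis; gain-of-signal fitted versus DMSO baseline.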

Chain of human Thyroid Receptor alpha (THRa1), THRA (gene 7067) (P10827 whole entry, looked up, the tested form may be a part): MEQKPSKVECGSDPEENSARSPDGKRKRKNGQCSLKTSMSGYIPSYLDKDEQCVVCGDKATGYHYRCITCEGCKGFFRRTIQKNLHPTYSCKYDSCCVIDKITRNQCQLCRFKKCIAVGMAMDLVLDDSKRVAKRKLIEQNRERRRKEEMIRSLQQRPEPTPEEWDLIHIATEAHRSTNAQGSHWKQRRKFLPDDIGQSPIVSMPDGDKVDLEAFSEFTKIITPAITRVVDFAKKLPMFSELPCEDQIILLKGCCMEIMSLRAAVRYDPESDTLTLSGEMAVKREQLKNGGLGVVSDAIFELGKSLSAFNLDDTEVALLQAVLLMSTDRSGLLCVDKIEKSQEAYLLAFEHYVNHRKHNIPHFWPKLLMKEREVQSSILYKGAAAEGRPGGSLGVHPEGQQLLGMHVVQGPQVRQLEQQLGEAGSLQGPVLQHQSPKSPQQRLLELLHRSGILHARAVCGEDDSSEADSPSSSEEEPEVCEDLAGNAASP
Chain of E-selectin (Homo sapiens) (P16581 whole entry, looked up): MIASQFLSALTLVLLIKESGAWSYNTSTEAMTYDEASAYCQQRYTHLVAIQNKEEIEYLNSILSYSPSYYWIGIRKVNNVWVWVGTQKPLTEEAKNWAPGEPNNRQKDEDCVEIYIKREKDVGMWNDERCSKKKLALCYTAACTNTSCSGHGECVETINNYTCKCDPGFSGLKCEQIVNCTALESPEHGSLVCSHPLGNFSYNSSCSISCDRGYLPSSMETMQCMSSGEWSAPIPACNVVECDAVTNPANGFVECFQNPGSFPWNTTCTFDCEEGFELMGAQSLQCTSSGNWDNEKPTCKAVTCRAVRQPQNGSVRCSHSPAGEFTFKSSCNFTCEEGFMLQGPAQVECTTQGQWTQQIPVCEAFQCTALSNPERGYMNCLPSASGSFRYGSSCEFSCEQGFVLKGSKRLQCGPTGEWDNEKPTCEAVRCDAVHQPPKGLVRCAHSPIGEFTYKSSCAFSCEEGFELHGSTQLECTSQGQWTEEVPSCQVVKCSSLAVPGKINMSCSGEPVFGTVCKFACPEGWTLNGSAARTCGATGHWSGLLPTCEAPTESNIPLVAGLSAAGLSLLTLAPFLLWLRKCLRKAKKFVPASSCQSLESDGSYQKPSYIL
Chain of Peroxisome proliferator-activated receptor gamma (Homo sapiens) (P37231 whole entry, looked up, the tested form may be a part): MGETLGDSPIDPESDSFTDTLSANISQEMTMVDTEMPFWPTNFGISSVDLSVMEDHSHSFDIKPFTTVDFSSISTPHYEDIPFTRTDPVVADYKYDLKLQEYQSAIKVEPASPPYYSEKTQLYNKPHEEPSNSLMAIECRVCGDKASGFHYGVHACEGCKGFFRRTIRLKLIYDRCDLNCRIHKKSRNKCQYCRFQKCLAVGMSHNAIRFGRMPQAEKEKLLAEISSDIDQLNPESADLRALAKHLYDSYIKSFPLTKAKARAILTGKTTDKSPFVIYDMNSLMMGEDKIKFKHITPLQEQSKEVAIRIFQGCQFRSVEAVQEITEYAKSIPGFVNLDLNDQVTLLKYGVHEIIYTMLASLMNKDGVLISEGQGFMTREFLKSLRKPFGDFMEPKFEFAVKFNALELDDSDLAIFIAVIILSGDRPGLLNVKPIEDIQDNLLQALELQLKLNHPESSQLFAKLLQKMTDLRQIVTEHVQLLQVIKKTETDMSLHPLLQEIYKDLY
Chain of human RAR-related Orphan Receptor beta (RORb), RORB (gene 6096) (Q92753 whole entry, looked up, the tested form may be a part): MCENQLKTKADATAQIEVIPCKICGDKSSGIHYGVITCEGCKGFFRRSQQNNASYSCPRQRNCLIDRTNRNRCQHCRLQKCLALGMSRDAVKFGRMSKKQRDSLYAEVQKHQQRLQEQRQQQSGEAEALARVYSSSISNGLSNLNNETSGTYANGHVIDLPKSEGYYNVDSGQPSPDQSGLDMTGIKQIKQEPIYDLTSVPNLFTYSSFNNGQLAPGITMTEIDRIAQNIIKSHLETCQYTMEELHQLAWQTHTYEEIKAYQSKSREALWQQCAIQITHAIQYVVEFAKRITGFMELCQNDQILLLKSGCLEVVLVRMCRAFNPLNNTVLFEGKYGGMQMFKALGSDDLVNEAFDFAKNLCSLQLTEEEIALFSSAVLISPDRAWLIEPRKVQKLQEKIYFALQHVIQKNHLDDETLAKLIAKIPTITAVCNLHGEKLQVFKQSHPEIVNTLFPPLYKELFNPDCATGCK
Chain of human Retinoic Acid Receptor beta (RARb), RARB (gene 5915) (P10826 whole entry, looked up, the tested form may be a part): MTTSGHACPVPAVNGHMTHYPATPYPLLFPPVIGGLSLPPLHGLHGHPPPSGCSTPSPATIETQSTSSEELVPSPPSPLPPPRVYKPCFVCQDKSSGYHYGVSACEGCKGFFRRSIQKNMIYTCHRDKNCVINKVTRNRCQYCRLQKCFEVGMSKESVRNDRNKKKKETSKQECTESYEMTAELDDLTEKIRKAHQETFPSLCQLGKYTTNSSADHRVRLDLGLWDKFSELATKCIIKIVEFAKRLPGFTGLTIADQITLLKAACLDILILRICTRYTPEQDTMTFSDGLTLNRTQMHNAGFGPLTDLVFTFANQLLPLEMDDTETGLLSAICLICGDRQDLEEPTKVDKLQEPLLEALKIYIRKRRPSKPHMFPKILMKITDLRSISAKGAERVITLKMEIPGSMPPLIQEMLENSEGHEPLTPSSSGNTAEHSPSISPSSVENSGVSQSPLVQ
Chain of human Vitamin D Receptor (VDR), VDR (gene 7421) (P11473 whole entry, looked up, the tested form may be a part): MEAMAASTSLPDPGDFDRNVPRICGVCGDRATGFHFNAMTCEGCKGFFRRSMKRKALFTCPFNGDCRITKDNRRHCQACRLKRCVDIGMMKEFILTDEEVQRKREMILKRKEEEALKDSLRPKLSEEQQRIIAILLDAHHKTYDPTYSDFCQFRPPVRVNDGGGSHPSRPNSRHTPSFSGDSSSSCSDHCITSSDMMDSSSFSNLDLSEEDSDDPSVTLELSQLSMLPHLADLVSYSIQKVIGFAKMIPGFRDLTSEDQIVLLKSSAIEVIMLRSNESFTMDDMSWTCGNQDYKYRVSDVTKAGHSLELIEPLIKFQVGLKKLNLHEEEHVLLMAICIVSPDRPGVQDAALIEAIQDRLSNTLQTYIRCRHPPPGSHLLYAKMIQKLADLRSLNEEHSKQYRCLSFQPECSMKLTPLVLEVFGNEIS
Chain of human RAR-related Orphan Receptor gamma (RORg), RORC (gene 6097) (P51449 whole entry, looked up, the tested form may be a part): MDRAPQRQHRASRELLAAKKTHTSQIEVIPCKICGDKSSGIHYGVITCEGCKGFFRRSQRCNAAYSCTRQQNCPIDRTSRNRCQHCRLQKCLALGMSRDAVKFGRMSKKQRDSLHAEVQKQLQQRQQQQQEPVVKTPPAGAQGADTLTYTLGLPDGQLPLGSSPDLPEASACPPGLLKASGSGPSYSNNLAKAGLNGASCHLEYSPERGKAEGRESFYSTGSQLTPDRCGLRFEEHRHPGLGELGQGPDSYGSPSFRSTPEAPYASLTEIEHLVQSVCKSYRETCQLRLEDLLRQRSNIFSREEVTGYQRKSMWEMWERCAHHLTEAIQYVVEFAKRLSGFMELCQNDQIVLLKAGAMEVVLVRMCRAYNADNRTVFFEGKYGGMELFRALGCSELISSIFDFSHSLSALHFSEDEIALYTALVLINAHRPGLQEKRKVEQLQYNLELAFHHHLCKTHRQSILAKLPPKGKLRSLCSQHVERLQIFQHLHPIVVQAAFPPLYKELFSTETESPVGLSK

As to `N#Cc1cccnc1`, the result in experiment [1], in experiment [2], in experiment [3], in experiment [4], in [5] and in [6] was inactive. In addition, the result in experiment [7], in experiment [8], in experiment [9], in [10] and in [11] was inactive.
For the compound `CC(C)N(C(=O)CCl)c1ccccc1`, the half-maximal activity concentration (AC50) (as a rule, the midpoint of the concentration-response curve, whichever way the signal moves) was 25.8 µM (active) in experiment [1]; 20 µM (active) in experiment [2]; 3.21 µM (active) in experiment [12]; 20 µM (active) in experiment [6]; 35.1 µM (active) in experiment [7]; 20 µM (active) in experiment [13]. The values for the AC50 in experiment [8], in [9] and in experiment [10] were 20 µM (active), 7.36 µM (active) and 33.3 µM (active), respectively. Also, the compound was classed as inactive in [5] and in experiment [11].
Consider `CC(C)CC(C)(c1ccc(O)cc1)c1ccc(O)cc1`, for which the outcome in experiment [14], in [15], in [16], in experiment [17] and in experiment [5] was inactive. Besides, the AC50 in experiment [12] was 11.1 µM (active); in [3], 1.47 µM (active).
On to `CC(c1ccccc1)(c1ccc(O)cc1)c1ccc(O)cc1`, for which the call in experiment [14], in experiment [15] and in experiment [12] was inactive. Besides, the AC50 in experiment [3] is 2.54 µM (active).
Turning to `Cc1cc(Cl)ccc1OC(C)C(=O)O` (centres undefined), the result in experiment [1], in experiment [2], in [16], in experiment [4], in experiment [18] and in experiment [5] was inactive. Also, the result in experiment [6], in experiment [7], in experiment [8], in experiment [9] and in experiment [10] was inactive. In experiment [12], the AC50 is 71.4 µM (active).
On to `CN(C)c1ccc(N=O)cc1`, for which the compound was called inactive in experiment [14], in experiment [15], in experiment [12], in [3], in experiment [16] and in experiment [4]. Further, the call in experiment [18], in experiment [19] and in experiment [5] was inactive.
